The text below walks through data of ChEMBL document CHEMBL3988442, “University of Dundee, Small-Polar-MMV Screening Library” (2021).

Experiment [1] addresses T1, Aspartate--tRNA(Asp/Asn) ligase (Mycobacterium tuberculosis (strain ATCC 25618 / H37Rv)) (UniProt P9WFW3).
T1 sequence (whole entry): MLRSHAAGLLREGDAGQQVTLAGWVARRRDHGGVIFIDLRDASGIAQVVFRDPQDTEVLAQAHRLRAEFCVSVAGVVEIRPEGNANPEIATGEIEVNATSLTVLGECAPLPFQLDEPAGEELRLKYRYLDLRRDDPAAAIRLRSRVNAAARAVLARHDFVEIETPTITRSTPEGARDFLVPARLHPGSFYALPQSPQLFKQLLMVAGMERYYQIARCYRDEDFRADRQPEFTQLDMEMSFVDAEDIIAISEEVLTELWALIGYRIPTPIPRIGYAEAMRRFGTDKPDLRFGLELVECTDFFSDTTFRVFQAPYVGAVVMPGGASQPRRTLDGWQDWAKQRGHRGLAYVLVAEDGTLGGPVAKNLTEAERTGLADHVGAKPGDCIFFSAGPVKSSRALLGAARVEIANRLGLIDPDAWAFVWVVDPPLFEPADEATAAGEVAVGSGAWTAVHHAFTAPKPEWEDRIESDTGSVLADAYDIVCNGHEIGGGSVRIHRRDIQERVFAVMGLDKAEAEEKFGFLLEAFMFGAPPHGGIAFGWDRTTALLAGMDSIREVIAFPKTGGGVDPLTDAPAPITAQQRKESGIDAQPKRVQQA
Briefly: Assay for Asp RNA synthetase-1 from Mycobacterium tuberculosis. More on the design: scale not given: direction of the effect not stated beside the values. As to conditions: 30 µM. The class given is functional.

The target in experiment [2] is Shiga toxin 2 (Escherichia coli O157:H7) (UniProt P09385+P09386). The experiment can be described thus: E. coli 0.157:H7 Shiga Toxin SOP - stx2 screening assay. Format: functional. More on the design: scale not given: direction of the effect not stated beside the values. As to conditions: 30 µM.

`O=C(CC1CC1)NCc1cc(=O)n2c(n1)CN(Cc1ccoc1)CCC2`: the Percent Effect was -2.64% in experiment [1] and -17% in experiment [2].
On the same counts, the results for `Cc1cc(C)cc(OCC(=O)NC2CCN(S(C)(=O)=O)CC2)c1` are 0.903% and -16.4%.
In the case of `CC(C)n1c(C2CCCN(Cc3ccnn3C)C2)nc2ccccc21` (centres undefined), the Percent Effect was -2.04% in experiment [1] and 1.29% in experiment [2].
Regarding `Cn1cnc2c1CCN(CCCOc1ccc(C#N)cc1)C2`, the values for the Percent Effect in experiment [1] and in experiment [2] were -4.46% and -24.8%, respectively.
Turning to `Cc1ccc(Oc2ccc(NC(=O)NCC3CCOC3)cn2)cc1C` (centres undefined), the Percent Effect in experiment [1] was 0.322%; in experiment [2] it was -6.2%.
Take `N#Cc1ccccc1OCCN1CCn2c(nnc2C2CC2)C1`: the figures for the Percent Effect in experiment [1] and in experiment [2] were -1.13% and -21.3%, respectively.
As to `O=S(=O)(CCN1CCOC(Cn2cncn2)C1)c1ccccc1` (centres undefined), the Percent Effect in experiment [1] was -2.75%; in experiment [2], -7.21%.
Regarding `CN(Cc1ccc(F)cc1)CC1(O)CCN(C(=O)c2cccn2C)C1` (centres undefined), the Percent Effect is -4.54% in experiment [1] and -9.28% in experiment [2].
On to `N#Cc1ccccc1OCCN1CCCC1Cn1cccn1` (centres undefined), for which the Percent Effect is -0.558% in experiment [1] and 2.91% in experiment [2].
On the same counts, the results for `CC(C)CN1CCC(NC(=O)c2ccc(F)cc2I)CC1` are -2.95% and -20.7%.
For the compound `CN1CCN(C(=O)NC2CC2)Cc2cccnc21`, the Percent Effect was 8.44% in experiment [1] and -32.5% in experiment [2].
Taken in the same sequence, the figures for `CC(C)(C)C(=O)N1CCC(c2nc(O)cc(-c3ccccn3)n2)CC1` were 5.88% and -6.29%.
`Cn1ncc(NCc2cccc(COC(C)(C)C)c2)c(Cl)c1=O`: the figures for the Percent Effect in experiment [1] and in experiment [2] were -4.13% and 12%, respectively.
`c1cnn(CCN2CCOC(Cn3cncn3)C2)c1` (centres undefined): the Percent Effect in experiment [1] is 0.685%; in experiment [2], -9.56%.
Turning to `O=C(c1cc(COc2ccc3c(c2)OCO3)[nH]n1)N1CC=CC1CO` (centres undefined), the Percent Effect in experiment [1] was 1.75%; in experiment [2] it was -30.9%.
On the same counts, the results for `CCC1=N[C@@]2(CC[C@@H]3CN(C(=O)Nc4ccc(F)cc4)C[C@@H]32)C(=O)N1` are 0.408% and 5.29%.
On to `NS(=O)(=O)CCNC(=O)c1nnn(-c2ccccc2)c1C1CC1`, for which the Percent Effect in experiment [1] was 2.35%; in experiment [2], -12.7%.
Taken in the same sequence, the figures for `c1ccc(OCCCNCCn2cccn2)cc1` were -1.5% and -44.6%.
Taken in the same sequence, the figures for `CCn1cnnc1C1CCN(C(=O)c2cnc3ccccc3n2)CC1` were -1.17% and -10.9%.
On the same counts, the results for `CCc1c(C(=O)NCC(=O)OCC2CC2)cnn1-c1ccc(C)cc1` are -5.03% and -6.36%.
As to `CC(C)COC(C)C(=O)NCc1ccc(OC(C)C)nc1` (centres undefined), the Percent Effect in experiment [1] amounted to 1.79%; in experiment [2], 9.54%.
Taken in the same sequence, the figures for `CCc1nc(CN(C)CC2CCN(CCO)CC2)no1` were -1.64% and -1.86%.
With `Cc1nc(N)sc1C(=O)N1CCCC(c2nccn2CCCN(C)C)C1` (centres undefined), the Percent Effect is -0.893% in experiment [1] and 12.2% in experiment [2].
For `CCS(=O)(=O)N1CCO[C@H]2[C@H](OCCCn3cccn3)CC[C@@H]21`, the Percent Effect in experiment [1] was 0.786%; in experiment [2] it was -17.2%.
On the same counts, the results for `Cc1ccc(NC2CCN(C(=O)c3ccsc3)CC2)nn1` are -2.79% and -2.79%.
Taken in the same sequence, the figures for `c1ccc(-c2cnc(CN3CCCC3Cn3cncn3)o2)cc1` (centres undefined) were -6.65% and 8.27%.
As for `Cc1cnn(CCNCc2nnc(C3CC3)o2)c1`, the figures for the Percent Effect in experiment [1] and in experiment [2] were 4.75% and -42.1%, respectively.
On the same counts, the results for `CCOc1cc(CNC(=O)N2CCC(Cc3cnn(C)c3)C2)ccn1` (centres undefined) are -2.52% and 2.76%.
With `O=C(c1nn(-c2ccccc2F)cc1O)N1CCCC1`, the Percent Effect was found to be 3.09% in experiment [1] and 16% in experiment [2].
Regarding `CCn1c(CN2CCN(CC(N)=O)CC2)nc2c(F)cccc21`, the Percent Effect was -3.37% in experiment [1] and 6.95% in experiment [2].
Taken in the same sequence, the figures for `CSCCCNC(=O)Nc1cccc(-c2nccn2C)c1` were -3.93% and -93.1%.
Regarding `Cc1nc(CCCNC(=O)C2CC(=O)N(C3CC3)C2)sc1C` (centres undefined), the Percent Effect in experiment [1] was 3.67%; in experiment [2], -28.3%.
`Cc1nc(CN2CCN(C(=O)COCc3ccccc3)CC2)no1`: the Percent Effect is -0.353% in experiment [1] and -1.66% in experiment [2].
Taken in the same sequence, the figures for `N#Cc1cccc(NC(=O)N[C@H](CO)c2ccccc2)c1` were 3.31% and -24.6%.
For `Cc1nc(CN2CCCC2c2ccsc2)nc2ccccc12` (centres undefined), the results for the Percent Effect in experiment [1] and in experiment [2] were -2.75% and -26.3%, respectively.
Taken in the same sequence, the figures for `O=C(NCc1ccco1)[C@H]1C[C@H]2OCC[C@H]2N(S(=O)(=O)C2CC2)C1` were 0.786% and -24.1%.
Regarding `CCn1cnnc1CNC(=O)N(C)Cc1ccc2c(c1)OCCO2`, the figures for the Percent Effect in experiment [1] and in experiment [2] were 14.5% and 13.4%, respectively.
On the same counts, the results for `O=C(Cn1nc2c(cc1=O)CSCC2)NC(Cc1ccccc1)C(=O)O` (centres undefined) are 0.581% and -19.5%.
For `O=C(C1CCCCC1)N1CCC2(CCCN2CC2CC2)CC1`, the Percent Effect in experiment [1] is 2.39%; in experiment [2], -6.44%.
On the same counts, the results for `COc1ccccc1CN(C)C(=O)c1cc(CN2CCC(O)CC2)on1` are 3.59% and -16.2%.
On the same counts, the results for `COCCCN(C)Cc1nc2c(cnn2C)c(=O)[nH]1` are -1.71% and -15.2%.
Taken in the same sequence, the figures for `CCOCC1CN(Cc2cccc(C#N)c2)Cc2nccn2C1` (centres undefined) were -2.92% and -10.3%.
As to `Cc1nc(CN2CCCC(NCc3ccsc3)C2)no1` (centres undefined), the values for the Percent Effect in experiment [1] and in experiment [2] were 3.1% and -14.2%, respectively.
Taken in the same sequence, the figures for `O=C(CCNC(=O)c1ccccc1)Nc1ccncc1` were -1.89% and -111%.
On the same counts, the results for `CCn1cnnc1CNC(=O)N1CCC(Cc2cccnc2)CC1` are -1.93% and 2.96%.
Consider `Cc1noc(C)c1CN1CCN(Cc2nccn2C)CC1`, for which the Percent Effect in experiment [1] was -5.33%; in experiment [2], -1.2%.
Consider `Cn1ncc2c(NCCOc3ccc(F)cc3)nc(C3CCCC3)nc21`, for which the Percent Effect is 2.47% in experiment [1] and -46.7% in experiment [2].
Taken in the same sequence, the figures for `CC(NC(=O)CCn1cncn1)c1nnc2n1CCCCC2` (centres undefined) were -0.486% and -13.7%.
For the compound `CC(=O)NCCN1CCC(c2cccs2)CC1`, the Percent Effect in experiment [1] was -5.78%; in experiment [2], 1.86%.
For the compound `CCc1ccc(C(=O)N2CCC(c3nncn3CC)CC2)cc1`, the Percent Effect in experiment [1] was -2.16%; in experiment [2], 7.54%.
In the case of `O=C(c1cccc2[nH]ncc12)N1CCCC1c1noc(C2CC2)n1` (centres undefined), the Percent Effect in experiment [1] was -4.54%; in experiment [2], 0.232%.
As to `Cc1ccccc1[C@@H]1CN(C(=O)c2ccc3[nH]nnc3c2)C[C@H]1C(=O)O`, the values for the Percent Effect in experiment [1] and in experiment [2] were 2.17% and -15.8%, respectively.
